Holding throughout (assay): PBM; 200 nM protein, PBS
Holding throughout (settings): dsDNA, one strand shown

Experiment [1] has as its target SHOX (Homo sapiens, UniProt O15266 103-189).
Experiment [2] has as its target HOXC9 (Homo sapiens, UniProt P31274 178-260, K195R).
Experiment [3] addresses HOXB6 (Homo sapiens, UniProt P17509 132-218, K202E).
In experiment [4] the target is HOXC9 (Homo sapiens, UniProt P31274 178-260).
The target in experiment [5] is MSX2 (Homo sapiens, UniProt P35548 130-214, R199I).
Experiment [6] has as its target SHOX (Homo sapiens, UniProt O15266 103-189, R173C).
Experiment [7] addresses HOXC9 (Homo sapiens, UniProt P31274 178-260, R193K).
The target in experiment [8] is MSX2 (Homo sapiens, UniProt P35548 130-214).
Experiment [9] deals with HOXC9 (Homo sapiens, UniProt P31274 178-260, R222W).
Experiment [10] addresses MSX2 (Homo sapiens, UniProt P35548 130-214, F161Y).
Experiment [11] has as its target HOXB6 (Homo sapiens, UniProt P17509 132-218).
The target in experiment [12] is HOXB9 (Homo sapiens, UniProt P17482 171-250, T197M).
Experiment [13] addresses HOXB9 (Homo sapiens, UniProt P17482 171-250).
Experiment [14] concerns the target HOXB9 (Homo sapiens, UniProt P17482 171-250, R186Q).
Experiment [15] has as its target NKX3-2 (Homo sapiens, UniProt P78367 192-278, P234S).
Experiment [16] addresses NKX3-2 (Homo sapiens, UniProt P78367 192-278).
Experiment [17] concerns the target T1, VENTX (Homo sapiens, UniProt O95231 78-163, R121Q).
T1 sequence: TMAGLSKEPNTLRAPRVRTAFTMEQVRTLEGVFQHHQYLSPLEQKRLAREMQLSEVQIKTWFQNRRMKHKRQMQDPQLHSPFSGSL

The target of experiment [18] is T2, VENTX (Homo sapiens, UniProt O95231 78-163).
T2 sequence: T1 sequence with Q44R

Experiment [19] has as its target ALX4 (Homo sapiens, UniProt Q9H161 200-286).
The target of experiment [20] is T3, VENTX (Homo sapiens, UniProt O95231 78-163, Y115F).
T3 sequence: T1 sequence with Y38F, Q44R

For experiment [21], the target named is ALX4 (Homo sapiens, UniProt Q9H161 200-286, Q225E).
Experiment [22] concerns the target T4, PAX4 (Homo sapiens, UniProt O43316 9-242, R200K).
T4 sequence: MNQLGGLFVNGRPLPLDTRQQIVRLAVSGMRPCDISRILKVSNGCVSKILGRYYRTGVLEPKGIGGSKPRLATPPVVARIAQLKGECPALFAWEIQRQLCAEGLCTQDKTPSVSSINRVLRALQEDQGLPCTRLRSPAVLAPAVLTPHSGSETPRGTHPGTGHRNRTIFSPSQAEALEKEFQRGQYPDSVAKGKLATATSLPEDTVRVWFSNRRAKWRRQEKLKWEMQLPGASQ

For experiment [23], the target named is T5, PAX4 (Homo sapiens, UniProt O43316 9-242).
T5 sequence: T4 sequence with K192R

The target of experiment [24] is T6, PAX4 (Homo sapiens, UniProt O43316 9-242, R200Q).
T6 sequence: T4 sequence with K192Q

The target of experiment [25] is T7, PAX4 (Homo sapiens, UniProt O43316 9-242, F177V).
T7 sequence: T4 sequence with F169V, K192R

The target in experiment [26] is T8, PAX4 (Homo sapiens, UniProt O43316 9-242, F177Y).
T8 sequence: T4 sequence with F169Y, K192R

Experiment [27] concerns the target T9, PAX4 (Homo sapiens, UniProt O43316 9-242, R227W).
T9 sequence: T4 sequence with K192R, R219W

Experiment [28] has as its target ALX3 (Homo sapiens, UniProt O95076 139-225, N203Q).
The target in experiment [29] is ALX3 (Homo sapiens, UniProt O95076 139-225).
Experiment [30] deals with ALX3 (Homo sapiens, UniProt O95076 139-225, L168Q).
Experiment [31] deals with ALX3 (Homo sapiens, UniProt O95076 139-225, L168V).
For experiment [32], the target named is ALX3 (Homo sapiens, UniProt O95076 139-225, N203S).
A further experiment concerns the target T10, NKX2-6 (Homo sapiens, UniProt A6NCS4 118-204, R150C).
T10 sequence: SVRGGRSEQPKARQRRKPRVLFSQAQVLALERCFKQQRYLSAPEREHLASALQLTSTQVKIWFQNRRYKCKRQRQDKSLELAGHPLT

Residue numbers refer to the chain shown, from its start.

This passage reports binding signal results from article PMC11006913.

Sequence of SHOX (Homo sapiens, UniProt O15266 103-189) (O15266 103-189): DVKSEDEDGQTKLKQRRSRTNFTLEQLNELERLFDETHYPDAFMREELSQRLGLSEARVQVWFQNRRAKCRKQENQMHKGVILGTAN
Sequence of SHOX (Homo sapiens, UniProt O15266 103-189, R173C) (O15266 103-189 R173C): as the sequence (O15266 103-189) above, with R71C counted along it
Sequence of HOXB6 (Homo sapiens, UniProt P17509 132-218) (P17509 132-218): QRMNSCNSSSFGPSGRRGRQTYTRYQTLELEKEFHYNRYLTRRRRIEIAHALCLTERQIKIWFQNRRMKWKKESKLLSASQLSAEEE
Sequence of MSX2 (Homo sapiens, UniProt P35548 130-214, F161Y) (P35548 130-214 F161Y): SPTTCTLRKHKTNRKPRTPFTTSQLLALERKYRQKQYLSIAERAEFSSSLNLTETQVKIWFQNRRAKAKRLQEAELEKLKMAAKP
Sequence of MSX2 (Homo sapiens, UniProt P35548 130-214) (P35548 130-214): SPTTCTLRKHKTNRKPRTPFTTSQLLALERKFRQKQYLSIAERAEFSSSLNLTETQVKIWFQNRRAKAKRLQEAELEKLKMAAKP
Sequence of MSX2 (Homo sapiens, UniProt P35548 130-214, R199I) (P35548 130-214 R199I): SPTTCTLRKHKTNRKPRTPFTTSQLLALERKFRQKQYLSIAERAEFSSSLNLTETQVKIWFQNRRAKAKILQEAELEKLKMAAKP
Sequence of HOXC9 (Homo sapiens, UniProt P31274 178-260, R222W) (P31274 178-260 R222W): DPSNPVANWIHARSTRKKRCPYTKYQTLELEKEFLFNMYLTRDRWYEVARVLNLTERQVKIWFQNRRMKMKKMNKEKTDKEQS
Sequence of HOXC9 (Homo sapiens, UniProt P31274 178-260, K195R) (P31274 178-260 K195R): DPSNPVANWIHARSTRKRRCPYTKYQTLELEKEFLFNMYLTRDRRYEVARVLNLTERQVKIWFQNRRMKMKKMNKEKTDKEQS
Sequence of HOXB6 (Homo sapiens, UniProt P17509 132-218, K202E) (P17509 132-218 K202E): as the sequence (P17509 132-218) above, with K71E counted along it
Sequence of HOXC9 (Homo sapiens, UniProt P31274 178-260) (P31274 178-260): as the sequence (P31274 178-260 R222W) above, with W45R counted along it
Sequence of HOXC9 (Homo sapiens, UniProt P31274 178-260, R193K) (P31274 178-260 R193K): as the sequence (P31274 178-260 R222W) above, with R16K, W45R counted along it
Sequence of ALX4 (Homo sapiens, UniProt Q9H161 200-286) (Q9H161 200-286): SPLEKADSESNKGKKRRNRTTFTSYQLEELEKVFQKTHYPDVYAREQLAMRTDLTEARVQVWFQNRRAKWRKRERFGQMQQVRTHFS
Sequence of ALX3 (Homo sapiens, UniProt O95076 139-225, L168V) (O95076 139-225 L168V): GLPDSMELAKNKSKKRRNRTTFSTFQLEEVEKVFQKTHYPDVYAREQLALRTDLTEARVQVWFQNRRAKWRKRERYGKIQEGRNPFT
Sequence of NKX3-2 (Homo sapiens, UniProt P78367 192-278, P234S) (P78367 192-278 P234S): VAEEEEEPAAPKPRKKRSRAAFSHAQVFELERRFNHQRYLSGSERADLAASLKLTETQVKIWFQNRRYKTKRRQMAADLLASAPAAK
Sequence of ALX4 (Homo sapiens, UniProt Q9H161 200-286, Q225E) (Q9H161 200-286 Q225E): as the sequence (Q9H161 200-286) above, with Q26E counted along it
Sequence of HOXB9 (Homo sapiens, UniProt P17482 171-250, R186Q) (P17482 171-250 R186Q): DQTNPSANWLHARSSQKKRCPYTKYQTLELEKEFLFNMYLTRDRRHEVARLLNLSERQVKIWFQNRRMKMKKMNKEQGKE
Sequence of HOXB9 (Homo sapiens, UniProt P17482 171-250) (P17482 171-250): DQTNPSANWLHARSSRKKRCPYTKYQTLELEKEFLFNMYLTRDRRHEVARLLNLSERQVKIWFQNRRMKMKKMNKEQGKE
Sequence of HOXB9 (Homo sapiens, UniProt P17482 171-250, T197M) (P17482 171-250 T197M): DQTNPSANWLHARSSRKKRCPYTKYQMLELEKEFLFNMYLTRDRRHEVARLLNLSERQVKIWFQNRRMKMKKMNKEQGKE
Sequence of NKX3-2 (Homo sapiens, UniProt P78367 192-278) (P78367 192-278): as the sequence (P78367 192-278 P234S) above, with S43P counted along it
Sequence of ALX3 (Homo sapiens, UniProt O95076 139-225, L168Q) (O95076 139-225 L168Q): as the sequence (O95076 139-225 L168V) above, with V30Q counted along it
Sequence of ALX3 (Homo sapiens, UniProt O95076 139-225, N203S) (O95076 139-225 N203S): as the sequence (O95076 139-225 L168V) above, with V30L, N65S counted along it
Sequence of ALX3 (Homo sapiens, UniProt O95076 139-225) (O95076 139-225): as the sequence (O95076 139-225 L168V) above, with V30L counted along it
Sequence of ALX3 (Homo sapiens, UniProt O95076 139-225, N203Q) (O95076 139-225 N203Q): as the sequence (O95076 139-225 L168V) above, with V30L, N65Q counted along it

Turning to CCAGGGAC, the binding signal with SHOX [1] is 7.08 upbm affinity estimate (log intensity, higher = more binding, comparable within an allelic series); in the experiment with HOXC9 [2] it was 9.47 upbm affinity estimate (log intensity, higher = more binding, comparable within an allelic series); with HOXB6 [3], 8.97 upbm affinity estimate (log intensity, higher = more binding, comparable within an allelic series); with HOXC9 [4] it was 9.52 upbm affinity estimate (log intensity, higher = more binding, comparable within an allelic series); with MSX2 [5] it was 9.5 upbm affinity estimate (log intensity, higher = more binding, comparable within an allelic series); with SHOX [6], 7.17 upbm affinity estimate (log intensity, higher = more binding, comparable within an allelic series). Also, the binding signal in the experiment with HOXC9 [7] was 9.51 upbm affinity estimate (log intensity, higher = more binding, comparable within an allelic series); with MSX2 [8] it was 9.58 upbm affinity estimate (log intensity, higher = more binding, comparable within an allelic series); with HOXC9 [9], 9.62 upbm affinity estimate (log intensity, higher = more binding, comparable within an allelic series); in the experiment with MSX2 [10], 9.57 upbm affinity estimate (log intensity, higher = more binding, comparable within an allelic series); in the experiment with HOXB6 [11], 8.99 upbm affinity estimate (log intensity, higher = more binding, comparable within an allelic series).

Turning to TTAGGAAA, the binding signal with SHOX [1] was 8.58 upbm affinity estimate (log intensity, higher = more binding, comparable within an allelic series).

For GCCGGGCA, the binding signal was 7.25 upbm affinity estimate (log intensity, higher = more binding, comparable within an allelic series) with SHOX [1]; 8.48 upbm affinity estimate (log intensity, higher = more binding, comparable within an allelic series) with HOXB9 [12]; 8.45 upbm affinity estimate (log intensity, higher = more binding, comparable within an allelic series) in the experiment with HOXB9 [13]; 7.18 upbm affinity estimate (log intensity, higher = more binding, comparable within an allelic series) with SHOX [6]; 8.59 upbm affinity estimate (log intensity, higher = more binding, comparable within an allelic series) with HOXB9 [14]; 10.6 upbm affinity estimate (log intensity, higher = more binding, comparable within an allelic series) in the experiment with NKX3-2 [15]. Besides, in the experiment with NKX3-2 [16], the binding signal was 10.6 upbm affinity estimate (log intensity, higher = more binding, comparable within an allelic series).

As for AAATATAA, the binding signal in the experiment with SHOX [1] was 9.24 upbm affinity estimate (log intensity, higher = more binding, comparable within an allelic series).

Consider ACAATCAA, for which the binding signal with SHOX [1] was 8.45 upbm affinity estimate (log intensity, higher = more binding, comparable within an allelic series).

On to GCGCCCCC, for which the binding signal in the experiment with SHOX [1] is 7.04 upbm affinity estimate (log intensity, higher = more binding, comparable within an allelic series); with VENTX [17], 8.12 upbm affinity estimate (log intensity, higher = more binding, comparable within an allelic series); with VENTX [18], 8.12 upbm affinity estimate (log intensity, higher = more binding, comparable within an allelic series); with ALX4 [19] it was 8.12 upbm affinity estimate (log intensity, higher = more binding, comparable within an allelic series); in the experiment with VENTX [20] it was 8.06 upbm affinity estimate (log intensity, higher = more binding, comparable within an allelic series); with ALX4 [21], 8.14 upbm affinity estimate (log intensity, higher = more binding, comparable within an allelic series). In addition, the binding signal with SHOX [6] was 7.07 upbm affinity estimate (log intensity, higher = more binding, comparable within an allelic series).

Take CGCAGTGC: the binding signal with SHOX [1] is 7.16 upbm affinity estimate (log intensity, higher = more binding, comparable within an allelic series); in the experiment with HOXC9 [2] it was 9.74 upbm affinity estimate (log intensity, higher = more binding, comparable within an allelic series); with HOXC9 [4], 9.67 upbm affinity estimate (log intensity, higher = more binding, comparable within an allelic series); in the experiment with SHOX [6], 7.23 upbm affinity estimate (log intensity, higher = more binding, comparable within an allelic series); with HOXC9 [7] it was 9.78 upbm affinity estimate (log intensity, higher = more binding, comparable within an allelic series); with HOXC9 [9], 9.73 upbm affinity estimate (log intensity, higher = more binding, comparable within an allelic series).

For the sequence CGGGGGGC, the binding signal in the experiment with SHOX [1] was 7.33 upbm affinity estimate (log intensity, higher = more binding, comparable within an allelic series); with PAX4 [22], 9.22 upbm affinity estimate (log intensity, higher = more binding, comparable within an allelic series); in the experiment with PAX4 [23], 9.41 upbm affinity estimate (log intensity, higher = more binding, comparable within an allelic series); with MSX2 [5], 9.61 upbm affinity estimate (log intensity, higher = more binding, comparable within an allelic series); with PAX4 [24], 9.12 upbm affinity estimate (log intensity, higher = more binding, comparable within an allelic series); with SHOX [6] it was 7 upbm affinity estimate (log intensity, higher = more binding, comparable within an allelic series). The binding signal with PAX4 [25] is 8.99 upbm affinity estimate (log intensity, higher = more binding, comparable within an allelic series); in the experiment with MSX2 [8], 9.76 upbm affinity estimate (log intensity, higher = more binding, comparable within an allelic series); with PAX4 [26], 9.11 upbm affinity estimate (log intensity, higher = more binding, comparable within an allelic series); with MSX2 [10], 9.77 upbm affinity estimate (log intensity, higher = more binding, comparable within an allelic series); with PAX4 [27], 9.12 upbm affinity estimate (log intensity, higher = more binding, comparable within an allelic series).

Turning to CCAGCTCC, the binding signal was 7.19 upbm affinity estimate (log intensity, higher = more binding, comparable within an allelic series) with SHOX [1]; 8.94 upbm affinity estimate (log intensity, higher = more binding, comparable within an allelic series) with HOXB6 [3]; 7.65 upbm affinity estimate (log intensity, higher = more binding, comparable within an allelic series) with ALX3 [28]; 7.18 upbm affinity estimate (log intensity, higher = more binding, comparable within an allelic series) in the experiment with SHOX [6]; 7.54 upbm affinity estimate (log intensity, higher = more binding, comparable within an allelic series) with ALX3 [29]; 7.75 upbm affinity estimate (log intensity, higher = more binding, comparable within an allelic series) with ALX3 [30]. For the same sequence, the binding signal with ALX3 [31] was 7.76 upbm affinity estimate (log intensity, higher = more binding, comparable within an allelic series); with ALX3 [32], 7.69 upbm affinity estimate (log intensity, higher = more binding, comparable within an allelic series); in the experiment with HOXB6 [11], 8.78 upbm affinity estimate (log intensity, higher = more binding, comparable within an allelic series).

As for CACCACCC, the binding signal in the experiment with SHOX [1] was 7.17 upbm affinity estimate (log intensity, higher = more binding, comparable within an allelic series); with PAX4 [22] it was 9.48 upbm affinity estimate (log intensity, higher = more binding, comparable within an allelic series); in the experiment with PAX4 [23], 9.49 upbm affinity estimate (log intensity, higher = more binding, comparable within an allelic series); with NKX2-6, 9.46 upbm affinity estimate (log intensity, higher = more binding, comparable within an allelic series); with PAX4 [24], 9.54 upbm affinity estimate (log intensity, higher = more binding, comparable within an allelic series); with SHOX [6], 7.25 upbm affinity estimate (log intensity, higher = more binding, comparable within an allelic series). Besides, the binding signal in the experiment with PAX4 [25] is 9.4 upbm affinity estimate (log intensity, higher = more binding, comparable within an allelic series); with PAX4 [26] it was 9.47 upbm affinity estimate (log intensity, higher = more binding, comparable within an allelic series); in the experiment with PAX4 [27] it was 9.4 upbm affinity estimate (log intensity, higher = more binding, comparable within an allelic series).

On to GGGAACCC, for which the binding signal is 7.2 upbm affinity estimate (log intensity, higher = more binding, comparable within an allelic series) with SHOX [1]; 9.42 upbm affinity estimate (log intensity, higher = more binding, comparable within an allelic series) with PAX4 [22]; 9.42 upbm affinity estimate (log intensity, higher = more binding, comparable within an allelic series) in the experiment with PAX4 [23]; 9.62 upbm affinity estimate (log intensity, higher = more binding, comparable within an allelic series) with PAX4 [24]; 7.06 upbm affinity estimate (log intensity, higher = more binding, comparable within an allelic series) in the experiment with SHOX [6]; 9.39 upbm affinity estimate (log intensity, higher = more binding, comparable within an allelic series) in the experiment with PAX4 [25]. For the same sequence, the binding signal is 9.36 upbm affinity estimate (log intensity, higher = more binding, comparable within an allelic series) in the experiment with PAX4 [26] and 9.48 upbm affinity estimate (log intensity, higher = more binding, comparable within an allelic series) with PAX4 [27].
